# From PubChem BioAssay AID1159580 (chemical genetic matrix, 2015)
# Among all 5,500 compounds or so, about 2,000 (36%) were called active. Inconclusive results (about 18%) are left out. Some of the results follow. A number with no mark means an inactive call. No stated cut-off is given here; in the data, active means normalized growth mostly below about 0.91 (no sharp cut-off); inconclusive means no clear call, values can overlap the other calls; inactive means mostly above about 0.92.
# Assay: chemical genetic growth profiling, strain panel (AID 1159580);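 further: tested at 20 µM; growth read once vehicle control cultures reached saturation at 30 °C; 1 = growth at the plate median or of vehicle wells; lower values mean less growth of the strain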
# Conditions: S. cerevisiae deletion strains, growth OD
# [1] = locus YHR030C, strain SLT2, active compounds read low
# [2] = locus YHR079C, strain IRE1, active compounds read low
# [3] = locus YJL095W, strain BCK1, active compounds read low
# [4] = locus YJR066W, strain TOR1, active compounds read low
# [5] = locus YLR113W, strain HOG1, active compounds read low
# [6] = locus YNL183C, strain NPR1, active compounds read low
# [7] = locus YOR231W, strain MKK1, active compounds read low
# [8] = locus YPL256C, strain CLN2, active compounds read low
structure (smiles),measurement,setting,value
CC(C(=O)O)[C@H]1CCC2C3CC=C4C[C@@H](O)CC[C@]4(C)C3CC[C@@]21C (stereo partly drawn),normalized growth,"locus YAL021C, strain ccr4, active compounds read low",0.939
same,normalized growth,"locus YAL026C, strain drs2, active compounds read low",0.627 (active)
same,normalized growth,"locus YAL030W, strain snc1, active compounds read low",1.03
same,normalized growth,"locus YBL061C, strain skt5, active compounds read low",1.03
same,normalized growth,"locus YBR009C, strain hhf1, active compounds read low",0.979
same,normalized growth,"locus YBR023C, strain chs3, active compounds read low",1
same,normalized growth,"locus YBR171W, strain sec66, active compounds read low",1.02
same,normalized growth,"locus YBR231C, strain swc5, active compounds read low",1.04
same,normalized growth,"locus YBR279W, strain paf1, active compounds read low",1.02
same,normalized growth,"locus YCL011C, strain gbp2, active compounds read low",1.03
same,normalized growth,"locus YCL016C, strain dcc1, active compounds read low",0.977
same,normalized growth,"locus YCL061C, strain MRC1, active compounds read low",1
same,normalized growth,"locus YCL069W, strain vba3, active compounds read low",1.03
same,normalized growth,"locus YCR088W, strain abp1, active compounds read low",1.04
same,normalized growth,"locus YDL005C, strain med2, active compounds read low",1.05
same,normalized growth,"locus YDL040C, strain nat1, active compounds read low",1.04
same,normalized growth,"locus YDR001C, strain nth1, active compounds read low",1.04
same,normalized growth,"locus YDR069C, strain doa4, active compounds read low",0.988
same,normalized growth,"locus YDR137W, strain rgp1, active compounds read low",0.562 (active)
same,normalized growth,"locus YDR159W, strain sac3, active compounds read low",1.04
same,normalized growth,"locus YDR195W, strain ref2",1.35 [resistant] (active)
same,normalized growth,"locus YDR297W, strain sur2, active compounds read low",1.02
same,normalized growth,"locus YDR334W, strain swr1, active compounds read low",1.05
same,normalized growth,"locus YDR335W, strain msn5, active compounds read low",1.02
same,normalized growth,"locus YDR392W, strain spt3, active compounds read low",0.733 (active)
same,normalized growth,"locus YEL003W, strain gim4, active compounds read low",1.02
same,normalized growth,"locus YEL037C, strain rad23, active compounds read low",1.03
same,normalized growth,"locus YEL061C, strain CIN8 (second series), active compounds read low",1.05
same,normalized growth,"locus YER015W, strain faa2, active compounds read low",1.01
same,normalized growth,"locus YER016W, strain bim1, active compounds read low",1.04
same,normalized growth,"locus YER111C, strain swi4, active compounds read low",1.02
same,normalized growth,"locus YER155C, strain BEM2 (second series), active compounds read low",1.08
same,normalized growth,"locus YFR010W, strain ubp6, active compounds read low",0.953
same,normalized growth,"locus YGL167C, strain pmr1, active compounds read low",1.03
same,normalized growth,"locus YGL173C, strain kem1, active compounds read low",0.981
same,normalized growth,"locus YGL227W, strain vid30, active compounds read low",1.04
same,normalized growth,"locus YGL240W, strain doc1, active compounds read low",1.03
same,normalized growth,"locus YGL253W, strain hxk2, active compounds read low",0.989
same,normalized growth,"locus YHR013C, strain ard1, active compounds read low",1.04
same,normalized growth,"locus YHR027C, strain rpn1, active compounds read low",1.02
same,normalized growth,[1],1.04
same,normalized growth,[2],1.03
same,normalized growth,"locus YHR142W, strain chs7, active compounds read low",0.967
same,normalized growth,"locus YJL092W, strain hpr5, active compounds read low",1.02
same,normalized growth,"locus YJL095W, strain BCK1 (second series), active compounds read low",1.03
same,normalized growth,[3],1.02
same,normalized growth,"locus YJL115W, strain asf1, active compounds read low",1.04
same,normalized growth,"locus YJL129C, strain trk1, active compounds read low",1.03
same,normalized growth,"locus YJL154C, strain vps35, active compounds read low",1.04
same,normalized growth,"locus YJL164C, strain tpk1, active compounds read low",0.973
same,normalized growth,"locus YJL166W, strain qcr8, active compounds read low",0.97
same,normalized growth,"locus YJL187C, strain SWE1, active compounds read low",1.01
same,normalized growth,[4],0.98
same,normalized growth,"locus YKL160W, strain elf1, active compounds read low",1
same,normalized growth,"locus YKR026C, strain gcn3, active compounds read low",1.04
same,normalized growth,"locus YKR091W, strain srl3, active compounds read low",1.05
same,normalized growth,"locus YLL001W, strain dnm1, active compounds read low",1.01
same,normalized growth,"locus YLL026W, active compounds read low",1.03
same,normalized growth,"locus YLL041C, strain sdh2, active compounds read low",1.03
same,normalized growth,"locus YLR027C, strain aat2, active compounds read low",1.01
same,normalized growth,[5],1.06
same,normalized growth,"locus YLR221C, strain rsa3, active compounds read low",0.996
same,normalized growth,"locus YLR258W, strain gsy2, active compounds read low",1.02
same,normalized growth,"locus YLR262C, strain YPT6 (second series), active compounds read low",0.485 (active)
same,normalized growth,"locus YLR320W, strain mms22, active compounds read low",0.919
same,normalized growth,"locus YLR342W, strain FKS1, active compounds read low",1.03
same,normalized growth,"locus YLR357W, strain rsc2, active compounds read low",1.1
same,normalized growth,"locus YLR370C, strain arc18, active compounds read low",1.01
same,normalized growth,"locus YLR384C, strain iki3, active compounds read low",1.04
same,normalized growth,"locus YML120C, strain ndi1, active compounds read low",1.01
same,normalized growth,"locus YMR058W, strain fet3, active compounds read low",1
same,normalized growth,"locus YMR125W, strain sto1, active compounds read low",1.03
same,normalized growth,"locus YMR129W, active compounds read low",1.03
same,normalized growth,"locus YMR205C, strain PFK2, active compounds read low",1.02
same,normalized growth,"locus YMR231W, strain pep5, active compounds read low",1.02
same,normalized growth,"locus YNL071W, strain lat1, active compounds read low",0.989
same,normalized growth,[6],0.971
same,normalized growth,"locus YNL209W, strain ssb2, active compounds read low",1.03
same,normalized growth,"locus YNL248C, strain rpa49, active compounds read low",0.963
same,normalized growth,"locus YNL322C, strain KRE1 (second series), active compounds read low",1.06
same,normalized growth,"locus YNR049C, strain mso1, active compounds read low",1.05
same,normalized growth,"locus YOR001W, strain rrp6, active compounds read low",0.997
same,normalized growth,"locus YOR070C, strain gyp1, active compounds read low",0.962
same,normalized growth,"locus YOR080W, strain dia2, active compounds read low",1.03
same,normalized growth,"locus YOR083W, strain WHI5, active compounds read low",0.983
same,normalized growth,"locus YOR106W, strain vam3, active compounds read low",1.01
same,normalized growth,[7],1.06
same,normalized growth,"locus YOR265W, strain rbl2, active compounds read low",1.02
same,normalized growth,"locus YOR270C, strain vph1, active compounds read low",0.961
same,normalized growth,"locus YOR290C, strain snf2, active compounds read low",0.995
same,normalized growth,"locus YPL051W, strain arl3, active compounds read low",0.963
same,normalized growth,"locus YPL078C, strain atp4, active compounds read low",1
same,normalized growth,"locus YPL106C, strain sse1, active compounds read low",1.26 [resistant] (active)
same,normalized growth,"locus YPL240C, strain hsp82, active compounds read low",1.04
same,normalized growth,[8],1.06
CC(=O)C1CCC2C3CC=C4CC(OS(=O)(=O)O)CC[C@]4(C)C3CC[C@]12C (stereo partly drawn),normalized growth,[1],0.973
same,normalized growth,[2],0.984
same,normalized growth,[3],0.953
same,normalized growth,[4],0.877
same,normalized growth,[5],1.03
same,normalized growth,[6],0.902
same,normalized growth,[7],0.977
same,normalized growth,[8],0.975
